Reference: article PMC7819943, “Rice protein-binding microarrays: a tool to detect cis-acting elements near promoter regions in rice”
The full ranking holds about 68,000 sequences; the median of “fluorescence intensity (a.u.)” is about 9,100, and the highest 2% start at about 16,000. The full list was thinned out, with the highest values kept by preference.

target: OsWRKY34 (Oryza sativa, UniProt Q0JBA9 1-250); assay: protein-binding microarray (RPBM); PBS, 2% BSA, 51.3 ng/ul salmon testes DNA, 50 uM zinc acetate, 200 nM TF, 25 C, 1 h; high values mean tight binding; conditions: protein: recombinant; tags: N-terminal polyhistidine and DsRed monomer fusion (pET32a); label: CyDye5-dUTP incorporated in the synthesized complementary strand; 3' TTTTT single-stranded linker to array surface; dsDNA, one strand shown
Method in brief: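 Transcription factors were each fused at the N-terminus to a polyhistidine tag plus DsRed and expressed in E. coli BL21-CodonPlus before Ni–NTA purification. Binding to a double-stranded custom Agilent array was carried out with 200 nM protein at 25 °C for 1 h in PBS, 2% BSA, salmon testes DNA and 50 µM zinc acetate. The binding signal is per-feature fluorescence intensity, in arbitrary units, on an Axon 4000B scanner.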

Sequence of OsWRKY34 (Q0JBA9 entry or part of it): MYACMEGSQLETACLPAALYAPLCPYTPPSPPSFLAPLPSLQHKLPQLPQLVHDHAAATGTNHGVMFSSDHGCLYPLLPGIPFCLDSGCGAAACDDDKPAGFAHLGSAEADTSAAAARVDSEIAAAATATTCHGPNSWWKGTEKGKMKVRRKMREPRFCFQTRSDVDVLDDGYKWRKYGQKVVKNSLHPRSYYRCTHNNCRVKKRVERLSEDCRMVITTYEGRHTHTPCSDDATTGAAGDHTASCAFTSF

Sequence	binding signal
TCGTTTGATGCGATTTCGGCGGCGATCACCACCACCACCACGGAGTCACCTAGTGCAG	8160 fluorescence intensity (a.u.)
CTTATTTAGTTGGGGAAAATTTTTGGGTTTGTTTGTCACACGGAGTCACCTAGTGCAG	11600 fluorescence intensity (a.u.)
CACTAATTGATCAATTGCACAACAAATTGCTTGAATAACGCGGAGTCACCTAGTGCAG	65500 fluorescence intensity (a.u.)
GCAACTGTGTTTTCAATTCTGCAAATGCTATTCTCTGTTACGGAGTCACCTAGTGCAG	11800 fluorescence intensity (a.u.)
ACCAGTTAATGTACATTTGCAATTATATTTTGTTATTTTTCGGAGTCACCTAGTGCAG	8230 fluorescence intensity (a.u.)
CTTCTGTCACGTACGCCCGTCCCTCATATGGCCAATCGCGCGGAGTCACCTAGTGCAG	13400 fluorescence intensity (a.u.)
TGTCTACATACGCTCAATCCATTATTCCCCTATTACATCACGGAGTCACCTAGTGCAG	9500 fluorescence intensity (a.u.)
CCGAGCACCCACCCGCCGCCGCCGCCGTCGCCGATTCATGCGGAGTCACCTAGTGCAG	9080 fluorescence intensity (a.u.)
TCCCAACCCACCGTTCCATTCTCTCGAGCTCACCCCGTCACGGAGTCACCTAGTGCAG	10500 fluorescence intensity (a.u.)
TTGCTTTTGTGTTCGGTTTTTCTATTTTTTCTATTTTCTTCGGAGTCACCTAGTGCAG	13700 fluorescence intensity (a.u.)
CGTTGACTTTTTAGTACGTGTTTGACCATTCGTCTTATTCCGGAGTCACCTAGTGCAG	30200 fluorescence intensity (a.u.)
TTCATGTCAGAATCCTATGTTTTTCCTATTCCTTTGTTTTCGGAGTCACCTAGTGCAG	11000 fluorescence intensity (a.u.)
CATCAGTACAGGCCCAACTTAAAAATTGCTCGGCCCATTTCGGAGTCACCTAGTGCAG	8850 fluorescence intensity (a.u.)
AAACTACCATGGGACTTATATTGCTCCGGTTTTGATAGTTCGGAGTCACCTAGTGCAG	8480 fluorescence intensity (a.u.)
GCAGTTTCAGTGTGTGTTTGGTTGCAAGTTGTTGCATCTGCGGAGTCACCTAGTGCAG	8410 fluorescence intensity (a.u.)
GGGGTTTATTATTTTCCCGGGTTAAATTGCCACGTAAGCACGGAGTCACCTAGTGCAG	10100 fluorescence intensity (a.u.)
CATGTGCTAAAAAGTCAACGGTATCAAACATTTTTAAACGCGGAGTCACCTAGTGCAG	15800 fluorescence intensity (a.u.)
ATGTTGACTCGTTTGCCTGTGTTCCTCTTGCTGCTATTCACGGAGTCACCTAGTGCAG	19200 fluorescence intensity (a.u.)
TCTCTCTCTCTCTCTCTTCTCTTCTCTTTGTTTTCTTGTTCGGAGTCACCTAGTGCAG	9940 fluorescence intensity (a.u.)
GCCGGCGCCGGTGGCGTGCGGTCGTGGGCGGGAGGTGGTGCGGAGTCACCTAGTGCAG	12300 fluorescence intensity (a.u.)
GTCAACGATCCGGCGTCTGTTCCACTTCTACCCTCCCATCCGGAGTCACCTAGTGCAG	8250 fluorescence intensity (a.u.)
GCTATCGCCGGTTTCGTCATCAATAATCTTCTCTGCCTCTCGGAGTCACCTAGTGCAG	8820 fluorescence intensity (a.u.)
GACATATTTTTTTCTCCTCTCTTTTTTCATTTGTTTTTTTCGGAGTCACCTAGTGCAG	11600 fluorescence intensity (a.u.)
